Results taken from PubChem BioAssay.

The compounds below were run against E3 ubiquitin-protein ligase XIAP (Homo sapiens) (UniProt P98170) (assay: small molecules binding XIAP protein – biophysical, small-molecule microarray, fluorescence 635 nm, primary screen (AID 1181;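 note: score merges 667 nm emission and signal to noise over triplicate slides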)). Settings: higher = more signal.
E3 ubiquitin-protein ligase XIAP (Homo sapiens), sequence (P98170 whole entry, looked up): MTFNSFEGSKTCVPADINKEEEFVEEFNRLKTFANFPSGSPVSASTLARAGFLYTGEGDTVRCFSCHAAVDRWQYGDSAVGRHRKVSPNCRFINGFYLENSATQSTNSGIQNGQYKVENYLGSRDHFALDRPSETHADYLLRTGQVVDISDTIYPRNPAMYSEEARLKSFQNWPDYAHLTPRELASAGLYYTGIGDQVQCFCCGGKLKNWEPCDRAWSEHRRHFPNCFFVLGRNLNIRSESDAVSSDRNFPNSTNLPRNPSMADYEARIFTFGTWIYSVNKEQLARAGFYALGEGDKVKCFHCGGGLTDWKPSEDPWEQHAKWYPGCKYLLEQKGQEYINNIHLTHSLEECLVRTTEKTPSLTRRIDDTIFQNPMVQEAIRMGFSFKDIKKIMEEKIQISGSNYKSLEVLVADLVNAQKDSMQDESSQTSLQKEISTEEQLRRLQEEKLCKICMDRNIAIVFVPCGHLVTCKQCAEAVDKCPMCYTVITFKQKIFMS

SMILES | composite z-score
COC(=O)[C@@]1(Cc2ccc(F)cc2)[C@H]2c3cc(C(=O)N4CCCC4)n(Cc4ccc(S(C)(=O)=O)cc4)c3C[C@H]2CN1C(=O)c1ccccc1 | 0.261
CO[C@H]1O[C@H](CO)[C@@H](OC(=O)Nc2ccc(C(F)(F)F)cc2)[C@H](OC(=O)Nc2ccc3c(c2)OCO3)[C@@H]1OC(=O)Nc1ccc2c(c1)OCO2 | 0.098
O=C1O[C@@H](c2ccccc2)[C@@H](c2ccccc2)N2[C@@H](c3ccccc3OCCO)[C@]3(C(=O)Nc4ccccc43)[C@@H](C(=O)Nc3nc4ccccc4s3)[C@H]12 | 0.0975
Cc1ccc(S[C@]2(C(=O)NCCCN(C)C)CC(=O)N(Cc3cc(C(F)(F)F)cc(C(F)(F)F)c3)[C@@H]2c2ccc(CO)cc2I)cc1 | -0.0795
O=C1c2ccccc2[C@](Cc2ccccc2I)(C(=O)NCC(F)(F)F)[C@H](c2ccc(CO)cc2)N1Cc1ccccc1Cl | -0.0663
O=C(NCCN1CCOCC1)[C@@H]1c2ccccc2C(=O)N(C2CCCCC2)[C@H]1c1ccc(CO)cc1 | -0.165
CC#CC(=O)Oc1ccccc1C=CC(=O)OCC | -0.162
COC(=O)[C@@]1(CCS(=O)(=O)c2ccccc2)N=C(c2ccc(OCCCO)cc2)O[C@H]1c1ccccc1CN=[N+]=[N-] | 0.316
C=CC1(C(=O)OC)CC=C(C(=O)OC)CC1 (stereo not given) | -0.248
CC(C)C(CO)N1C(=O)[C@@H]2C3C(=O)OCCC/C=C\[C@H]3OC23C=CCN(CCN2CCOCC2)C(=O)[C@@H]13 (stereo not given in full) | 0.0191
COc1cc(C(O)C2C=CC3C(=O)NC(=O)C3N2Nc2ccccn2)cc(OC)c1OC (stereo not given) | -0.031
COC(=O)[C@@]1(Cc2ccccc2)[C@H]2c3cc(C(=O)N4CCCC4)n(Cc4ccc(S(C)(=O)=O)cc4)c3C[C@H]2CN1C(=O)c1ccccc1 | -0.105
C=C[C@@H](COC(=O)OC(C)(C)C)N(Cc1ccc(OC)cc1)S(=O)(=O)c1ccc(Br)cc1 | 0.1
COC(=O)[C@H](Cc1ccccc1)N[C@@H](/C=C/C1CC1)[C@H](O)Cc1ccccc1 | -0.0559
O=C1c2ccccc2[C@](Cc2ccccc2I)(C(=O)NCCN2CCOCC2)[C@H](c2ccc(CO)cc2)N1C1CCCCC1 | 0.0623
CCOC(=O)[C@H]1C/C=C/C[C@H](C(=O)OCC)C(=O)O[C@H]2[C@@H](OC)O[C@H](CO)[C@@H](OC(=O)c3c(OC)cccc3OC)[C@@H]2OC1=O | -0.102
CCOC(=O)C[C@H]1[C@H](OC(=O)c2ccc(C(=O)c3ccccc3)cc2)[C@@H](NC(=O)c2ccc3ccccc3c2)c2cc(OCCCO)ccc2N1C(=O)Cc1ccc(OC)cc1 | -0.12
CCC(CC)C(O)C1C=CC2C(=O)NC(=O)C2N1Nc1ccccn1 (stereo not given) | 0.162

SMILES | composite z-score
COc1ccc([Si](C)(C)[C@H]2[C@H](CC(=O)N3Cc4ccccc4C[C@H]3CO)O[C@@]3(C(=O)N(Cc4cccc(N5CCC5=O)c4)c4ccccc43)[C@@H]2C)cc1 | -0.0393
OCCCC1=CC(c2cccs2)N(Cc2cc3c(cc2Br)OCO3)CC1 (stereo not given) | 0.019
CCCCCCc1nc(-c2ccc(OC)nc2)cc2c1[Si](C(C)C)(C(C)C)O[C@H]2c1ccccc1 | -0.241
COc1ccc([Si](C)(C)[C@H]2[C@H](CCO)O[C@@]3(C(=O)N(Cc4ccc(N(C=O)c5ccccc5)cc4)c4ccccc43)[C@@H]2C)cc1 | -0.163
O=C(NCCO)C1=C[C@H](Oc2ccccc2I)[C@@H](O)[C@H](N(Cc2ccco2)C(=O)Cc2ccccc2)C1 | -0.052
C=C[C@H](C)[C@@H](OC(=O)Nc1ccc(OC)cc1)c1ccc(O)c2ccccc12 | -0.196
C=C(COC)/C(=C/C[C@H](OC(C)=O)c1ccc(CO)o1)c1cc(C(=O)OC)ccc1OC | 0.0101
COC(=O)[C@@]1(Cc2ccccc2)[C@H]2c3cc(C(=O)N(C)C)n(Cc4ccsc4Br)c3C[C@H]2CN1C(=O)c1ccccc1 | 0.0496
COc1ccc([Si](C)(C)[C@@H]2[C@@H](CCO)O[C@]3(C(=O)N(Cc4ccc(N(C=O)c5ccccc5)cc4)c4ccccc43)[C@H]2C)cc1 | -0.184
CN(C)CCCCCCNC(=O)[C@H]1C[C@H]2C(=O)N3CCC[C@H]3C(=O)N2[C@H]1c1ccc(O)cc1 | 0.23
O=C(CS)NCCCCCCNC(=O)[C@@H]1C[C@@H]2C(=O)NCC(=O)N2[C@@H]1c1cccc(OCCO)c1 | 0.0346
COC(=O)[C@@]1(Cc2ccc(F)cc2)[C@H]2c3cc(C(=O)N(C)C)n(Cc4ccccc4)c3C[C@H]2CN1C(=O)c1ccccc1 | -0.2
C=CCNC(=O)[C@H]1[C@@H]2C(=O)O[C@@H](c3ccccc3)[C@@H](c3ccccc3)N2[C@@H](c2ccccc2OCCO)[C@]12C(=O)Nc1ccc(C#CCC(C(=O)OC)C(=O)OC)cc12 | -0.159
COCCOC(=O)N1C(=O)[C@@]2(c3cc(C#CCNC(N)=O)ccc31)[C@H](C(=O)Nc1nc3ccccc3s1)[C@H]1C(=O)O[C@H](c3ccccc3)[C@H](c3ccccc3)N1[C@@H]2c1ccc(OCCO)cc1 | 0.0402
C=CCOC(=O)[C@H]1[C@@H]2C(=O)O[C@@H](c3ccccc3)[C@@H](c3ccccc3)N2[C@@H](c2ccc(OCCOC(=O)[C@H]3C[C@H]4C(=O)N[C@@H](CCCC[N+](C)(C)C)C(=O)N4[C@H]3c3ccc(O)cc3)cc2)[C@]12C(=O)Nc1ccc(I)cc12 | 2.28
C=CCOC(=O)[C@H]1[C@@H]2C(=O)O[C@@H](c3ccccc3)[C@@H](c3ccccc3)N2[C@@H](c2ccc(OCCOC(=O)[C@H]3C[C@H]4C(=O)N[C@@H](CCCCN(C)C)C(=O)N4[C@H]3c3ccc(O)cc3)cc2)[C@]12C(=O)Nc1ccc(I)cc12 | -0.0819
C=CCN1C(=O)[C@@]2(CC=C)N=C(c3ccc(OCCCO)cc3)O[C@H]2c2ccccc21 | 0.0842
